Among the data in ChEMBL document CHEMBL1961873, “Compounds: GSK PKIS; Assays: Nanosyn kinase panel” (2012) are inhibition values, retold here.

SMILES strings stand for the structures.

Experiment [1] addresses Calcium/calmodulin-dependent protein kinase type II subunit alpha (Homo sapiens) (UniProt Q9UQM7). The following applies: at 1 µM.
Experiment [2] addresses Calcium/calmodulin-dependent protein kinase type II subunit delta (Homo sapiens) (UniProt Q13557). The note with it: at 0.1 µM.
Experiment [3] has the same target. The following applies: at 1 µM.
The target of experiment [4] is T1, Calcium/calmodulin-dependent protein kinase type IV (Homo sapiens) (UniProt Q16566).
T1 sequence (whole entry): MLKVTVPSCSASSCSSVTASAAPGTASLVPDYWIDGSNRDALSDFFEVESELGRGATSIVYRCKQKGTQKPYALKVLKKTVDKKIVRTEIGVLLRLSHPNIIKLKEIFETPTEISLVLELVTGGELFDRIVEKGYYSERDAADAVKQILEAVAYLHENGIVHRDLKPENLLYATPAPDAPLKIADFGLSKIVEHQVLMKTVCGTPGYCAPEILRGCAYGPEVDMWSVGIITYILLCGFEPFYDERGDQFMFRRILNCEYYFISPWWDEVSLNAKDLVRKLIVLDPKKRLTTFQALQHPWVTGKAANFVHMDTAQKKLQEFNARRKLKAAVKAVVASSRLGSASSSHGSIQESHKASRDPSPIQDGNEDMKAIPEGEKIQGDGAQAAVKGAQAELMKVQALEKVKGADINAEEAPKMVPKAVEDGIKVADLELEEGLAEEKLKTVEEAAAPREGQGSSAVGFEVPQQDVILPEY
The following applies: at 0.1 µM.

Experiment [5] deals with T1, Calcium/calmodulin-dependent protein kinase type IV (Homo sapiens). The note with it: at 1 µM.
The target in experiment [6] is T2, Serine/threonine-protein kinase Chk1 (Homo sapiens) (UniProt O14757).
T2 sequence (whole entry): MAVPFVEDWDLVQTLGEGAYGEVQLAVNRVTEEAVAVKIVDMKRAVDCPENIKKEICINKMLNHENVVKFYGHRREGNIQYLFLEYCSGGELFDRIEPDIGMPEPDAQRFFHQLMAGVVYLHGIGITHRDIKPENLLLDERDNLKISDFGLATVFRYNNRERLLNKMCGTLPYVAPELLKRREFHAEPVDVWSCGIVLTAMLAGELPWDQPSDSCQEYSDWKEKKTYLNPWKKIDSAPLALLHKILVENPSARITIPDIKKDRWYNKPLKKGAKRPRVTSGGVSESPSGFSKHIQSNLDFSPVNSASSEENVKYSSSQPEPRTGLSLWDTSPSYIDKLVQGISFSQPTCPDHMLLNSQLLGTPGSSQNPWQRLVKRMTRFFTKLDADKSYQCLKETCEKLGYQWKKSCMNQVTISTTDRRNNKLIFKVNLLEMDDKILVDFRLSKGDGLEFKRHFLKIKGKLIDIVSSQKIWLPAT
The following applies: at 0.1 µM.

For experiment [7], the target named is T2, Serine/threonine-protein kinase Chk1 (Homo sapiens). The note with it: at 1 µM.
Experiment [8] concerns the target Serine/threonine-protein kinase Chk2 (Homo sapiens) (UniProt O96017). The note with it: at 0.1 µM.
For experiment [9] the target is unchanged. The note with it: at 1 µM.
The target of experiment [10] is Death-associated protein kinase 1 (Homo sapiens) (UniProt P53355). The following applies: at 0.1 µM.
For experiment [11] the target is unchanged. The note with it: at 1 µM.
For experiment [12], the target named is T3, Serine/threonine-protein kinase DCLK2 (Homo sapiens) (UniProt Q8N568).
T3 sequence (whole entry): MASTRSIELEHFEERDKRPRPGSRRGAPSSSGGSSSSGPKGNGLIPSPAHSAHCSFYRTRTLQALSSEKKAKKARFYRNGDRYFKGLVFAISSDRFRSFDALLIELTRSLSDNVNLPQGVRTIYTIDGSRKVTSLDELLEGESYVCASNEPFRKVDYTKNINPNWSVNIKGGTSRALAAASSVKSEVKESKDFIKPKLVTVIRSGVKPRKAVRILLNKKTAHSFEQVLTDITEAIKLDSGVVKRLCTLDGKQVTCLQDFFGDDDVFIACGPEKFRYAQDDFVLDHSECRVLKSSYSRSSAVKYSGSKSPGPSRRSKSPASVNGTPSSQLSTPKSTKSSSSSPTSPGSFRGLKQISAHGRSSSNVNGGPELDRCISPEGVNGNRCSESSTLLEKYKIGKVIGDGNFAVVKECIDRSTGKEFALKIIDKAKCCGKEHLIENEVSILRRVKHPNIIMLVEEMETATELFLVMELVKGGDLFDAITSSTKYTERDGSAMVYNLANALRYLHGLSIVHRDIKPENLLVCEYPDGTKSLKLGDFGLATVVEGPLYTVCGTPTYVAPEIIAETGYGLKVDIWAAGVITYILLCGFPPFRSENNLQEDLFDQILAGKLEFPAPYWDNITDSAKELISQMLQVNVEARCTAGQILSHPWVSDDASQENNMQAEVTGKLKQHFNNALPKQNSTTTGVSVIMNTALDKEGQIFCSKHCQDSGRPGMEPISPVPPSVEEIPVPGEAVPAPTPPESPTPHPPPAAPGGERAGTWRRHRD
The note with it: at 0.1 µM.

Experiment [13] addresses T3, Serine/threonine-protein kinase DCLK2 (Homo sapiens). The following applies: at 1 µM.
Experiment [14] has as its target MAP kinase-activated protein kinase 2 (Homo sapiens) (UniProt P49137). The following applies: at 0.1 µM.
Experiment [15] has the same target. The following applies: at 1 µM.
Experiment [16] deals with MAP kinase-activated protein kinase 3 (Homo sapiens) (UniProt Q16644). The following applies: at 0.1 µM.
Experiment [17] has the same target. The note with it: at 1 µM.
The target in experiment [18] is Serine/threonine-protein kinase MARK1 (Homo sapiens) (UniProt Q9P0L2). The following applies: at 0.1 µM.
Experiment [19] has the same target. The following applies: at 1 µM.
Experiment [20] has as its target MAP/microtubule affinity-regulating kinase 3 (Homo sapiens) (UniProt P27448). The following applies: at 0.1 µM.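 Note: mean percent inhibition of MARK3 kinase activity, measured within the GSK PKIS screening panel.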

MAP/microtubule affinity-regulating kinase 3 (Homo sapiens), sequence (P27448 whole entry, looked up): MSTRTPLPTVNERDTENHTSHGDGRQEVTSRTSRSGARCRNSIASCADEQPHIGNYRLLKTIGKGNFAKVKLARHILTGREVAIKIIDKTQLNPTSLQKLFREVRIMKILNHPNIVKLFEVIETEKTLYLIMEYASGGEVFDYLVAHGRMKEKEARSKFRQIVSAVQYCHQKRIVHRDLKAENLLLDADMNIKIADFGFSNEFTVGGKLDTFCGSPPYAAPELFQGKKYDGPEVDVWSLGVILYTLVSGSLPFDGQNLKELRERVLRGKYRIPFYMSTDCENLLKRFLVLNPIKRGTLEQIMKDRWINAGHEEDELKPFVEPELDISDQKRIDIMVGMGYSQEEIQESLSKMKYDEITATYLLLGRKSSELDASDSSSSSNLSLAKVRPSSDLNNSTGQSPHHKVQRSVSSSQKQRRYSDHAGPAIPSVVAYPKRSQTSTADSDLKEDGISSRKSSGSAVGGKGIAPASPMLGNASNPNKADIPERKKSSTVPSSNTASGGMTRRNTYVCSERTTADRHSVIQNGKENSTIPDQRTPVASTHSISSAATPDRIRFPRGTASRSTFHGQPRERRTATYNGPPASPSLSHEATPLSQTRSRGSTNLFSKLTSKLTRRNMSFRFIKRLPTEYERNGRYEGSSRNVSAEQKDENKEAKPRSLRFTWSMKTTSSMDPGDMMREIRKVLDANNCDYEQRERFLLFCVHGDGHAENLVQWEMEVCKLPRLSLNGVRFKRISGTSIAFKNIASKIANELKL
Calcium/calmodulin-dependent protein kinase type II subunit delta (Homo sapiens), sequence (Q13557 whole entry): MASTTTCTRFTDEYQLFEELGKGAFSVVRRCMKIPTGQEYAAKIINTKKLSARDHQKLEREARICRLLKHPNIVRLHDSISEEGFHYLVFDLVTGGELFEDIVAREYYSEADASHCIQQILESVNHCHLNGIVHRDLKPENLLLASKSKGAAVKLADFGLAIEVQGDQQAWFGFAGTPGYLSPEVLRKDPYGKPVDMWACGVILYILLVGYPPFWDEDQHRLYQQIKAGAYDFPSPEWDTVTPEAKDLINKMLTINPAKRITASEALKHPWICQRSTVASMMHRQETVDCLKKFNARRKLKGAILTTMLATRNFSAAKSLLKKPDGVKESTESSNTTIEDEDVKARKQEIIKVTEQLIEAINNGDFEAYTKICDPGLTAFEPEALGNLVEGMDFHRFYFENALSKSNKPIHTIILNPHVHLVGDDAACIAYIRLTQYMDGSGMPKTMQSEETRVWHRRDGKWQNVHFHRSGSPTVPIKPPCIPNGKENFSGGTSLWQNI
Calcium/calmodulin-dependent protein kinase type II subunit alpha (Homo sapiens), sequence (Q9UQM7 whole entry): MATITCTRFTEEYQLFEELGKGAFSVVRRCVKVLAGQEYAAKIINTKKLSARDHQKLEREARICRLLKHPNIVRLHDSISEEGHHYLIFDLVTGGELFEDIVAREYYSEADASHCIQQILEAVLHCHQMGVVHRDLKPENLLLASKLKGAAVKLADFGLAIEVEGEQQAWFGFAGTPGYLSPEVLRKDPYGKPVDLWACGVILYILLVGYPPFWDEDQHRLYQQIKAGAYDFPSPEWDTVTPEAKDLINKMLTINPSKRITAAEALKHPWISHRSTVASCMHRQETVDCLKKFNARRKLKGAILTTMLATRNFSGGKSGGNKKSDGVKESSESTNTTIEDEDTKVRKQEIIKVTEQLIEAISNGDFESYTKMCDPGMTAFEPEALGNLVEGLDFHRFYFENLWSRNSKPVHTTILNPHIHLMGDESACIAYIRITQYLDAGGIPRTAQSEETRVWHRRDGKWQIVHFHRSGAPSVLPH
Serine/threonine-protein kinase Chk2 (Homo sapiens), sequence (O96017 whole entry): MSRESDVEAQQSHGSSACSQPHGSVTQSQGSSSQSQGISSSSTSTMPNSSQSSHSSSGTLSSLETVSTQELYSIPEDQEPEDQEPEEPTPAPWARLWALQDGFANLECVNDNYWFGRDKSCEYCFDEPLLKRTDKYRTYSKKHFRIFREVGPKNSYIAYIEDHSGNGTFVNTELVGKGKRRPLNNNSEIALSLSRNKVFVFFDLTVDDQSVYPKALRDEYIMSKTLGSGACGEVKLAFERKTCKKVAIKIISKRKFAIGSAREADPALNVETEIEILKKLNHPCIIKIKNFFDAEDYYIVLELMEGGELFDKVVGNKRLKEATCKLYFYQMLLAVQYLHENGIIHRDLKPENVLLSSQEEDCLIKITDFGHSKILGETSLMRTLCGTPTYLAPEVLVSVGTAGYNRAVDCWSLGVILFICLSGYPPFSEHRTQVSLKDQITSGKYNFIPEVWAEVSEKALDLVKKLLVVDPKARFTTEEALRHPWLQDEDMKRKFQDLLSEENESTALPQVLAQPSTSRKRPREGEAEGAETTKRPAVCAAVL
Death-associated protein kinase 1 (Homo sapiens), sequence (P53355 whole entry, looked up): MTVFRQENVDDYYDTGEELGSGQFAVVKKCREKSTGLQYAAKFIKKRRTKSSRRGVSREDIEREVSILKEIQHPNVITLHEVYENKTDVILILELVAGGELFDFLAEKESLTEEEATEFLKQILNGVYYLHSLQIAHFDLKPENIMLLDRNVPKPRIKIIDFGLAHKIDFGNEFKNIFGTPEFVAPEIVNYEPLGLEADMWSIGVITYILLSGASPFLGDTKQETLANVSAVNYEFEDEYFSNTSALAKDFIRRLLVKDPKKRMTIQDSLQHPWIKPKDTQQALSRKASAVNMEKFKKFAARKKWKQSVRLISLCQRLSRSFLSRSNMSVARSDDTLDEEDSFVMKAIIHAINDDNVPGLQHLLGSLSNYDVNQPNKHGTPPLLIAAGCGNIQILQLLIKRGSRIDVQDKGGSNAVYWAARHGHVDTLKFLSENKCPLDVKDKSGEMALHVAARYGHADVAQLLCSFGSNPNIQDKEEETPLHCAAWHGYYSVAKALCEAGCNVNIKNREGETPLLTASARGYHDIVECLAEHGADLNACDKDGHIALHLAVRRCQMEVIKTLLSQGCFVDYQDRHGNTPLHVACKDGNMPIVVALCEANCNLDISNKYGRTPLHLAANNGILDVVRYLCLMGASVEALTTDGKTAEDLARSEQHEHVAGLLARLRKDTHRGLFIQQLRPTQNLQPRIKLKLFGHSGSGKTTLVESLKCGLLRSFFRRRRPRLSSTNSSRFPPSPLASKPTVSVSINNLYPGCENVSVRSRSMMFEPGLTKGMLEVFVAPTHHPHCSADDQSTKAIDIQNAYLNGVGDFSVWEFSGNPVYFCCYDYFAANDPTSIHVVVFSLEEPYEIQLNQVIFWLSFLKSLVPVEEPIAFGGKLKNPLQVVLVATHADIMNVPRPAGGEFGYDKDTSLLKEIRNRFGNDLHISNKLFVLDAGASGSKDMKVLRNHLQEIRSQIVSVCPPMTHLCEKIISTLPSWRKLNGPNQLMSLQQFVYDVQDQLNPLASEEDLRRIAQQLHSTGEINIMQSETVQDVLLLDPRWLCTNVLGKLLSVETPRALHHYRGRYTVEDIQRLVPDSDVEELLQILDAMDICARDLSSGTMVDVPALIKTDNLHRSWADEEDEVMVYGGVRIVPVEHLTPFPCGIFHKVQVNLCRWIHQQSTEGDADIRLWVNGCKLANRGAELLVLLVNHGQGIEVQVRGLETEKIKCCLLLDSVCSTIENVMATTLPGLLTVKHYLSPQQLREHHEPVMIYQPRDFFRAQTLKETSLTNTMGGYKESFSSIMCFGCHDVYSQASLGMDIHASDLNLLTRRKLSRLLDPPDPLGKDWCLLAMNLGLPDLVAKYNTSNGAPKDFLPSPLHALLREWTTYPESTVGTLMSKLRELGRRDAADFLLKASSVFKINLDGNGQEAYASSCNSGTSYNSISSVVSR
Serine/threonine-protein kinase MARK1 (Homo sapiens), sequence (Q9P0L2 whole entry, looked up): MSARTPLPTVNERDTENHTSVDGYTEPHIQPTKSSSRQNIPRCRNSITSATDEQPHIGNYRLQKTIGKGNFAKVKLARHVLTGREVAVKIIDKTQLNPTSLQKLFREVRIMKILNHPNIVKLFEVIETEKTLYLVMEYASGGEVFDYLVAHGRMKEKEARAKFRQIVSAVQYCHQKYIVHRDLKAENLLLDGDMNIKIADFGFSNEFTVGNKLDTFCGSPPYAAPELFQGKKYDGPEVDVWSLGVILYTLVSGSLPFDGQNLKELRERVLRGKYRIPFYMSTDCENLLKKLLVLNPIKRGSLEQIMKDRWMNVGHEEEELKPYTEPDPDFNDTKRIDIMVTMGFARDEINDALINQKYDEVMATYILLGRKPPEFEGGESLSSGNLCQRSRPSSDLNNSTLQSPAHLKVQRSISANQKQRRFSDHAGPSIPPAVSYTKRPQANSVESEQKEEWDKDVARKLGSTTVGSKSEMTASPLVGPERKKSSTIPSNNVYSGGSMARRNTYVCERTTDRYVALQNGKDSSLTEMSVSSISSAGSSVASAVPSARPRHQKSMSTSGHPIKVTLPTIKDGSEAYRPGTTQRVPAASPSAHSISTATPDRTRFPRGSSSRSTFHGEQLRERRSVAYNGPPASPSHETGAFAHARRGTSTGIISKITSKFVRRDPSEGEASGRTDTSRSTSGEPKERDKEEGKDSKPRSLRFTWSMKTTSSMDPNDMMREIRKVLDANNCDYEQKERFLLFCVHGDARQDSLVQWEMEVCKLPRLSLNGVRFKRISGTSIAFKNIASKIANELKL
MAP kinase-activated protein kinase 2 (Homo sapiens), sequence (P49137 whole entry, looked up): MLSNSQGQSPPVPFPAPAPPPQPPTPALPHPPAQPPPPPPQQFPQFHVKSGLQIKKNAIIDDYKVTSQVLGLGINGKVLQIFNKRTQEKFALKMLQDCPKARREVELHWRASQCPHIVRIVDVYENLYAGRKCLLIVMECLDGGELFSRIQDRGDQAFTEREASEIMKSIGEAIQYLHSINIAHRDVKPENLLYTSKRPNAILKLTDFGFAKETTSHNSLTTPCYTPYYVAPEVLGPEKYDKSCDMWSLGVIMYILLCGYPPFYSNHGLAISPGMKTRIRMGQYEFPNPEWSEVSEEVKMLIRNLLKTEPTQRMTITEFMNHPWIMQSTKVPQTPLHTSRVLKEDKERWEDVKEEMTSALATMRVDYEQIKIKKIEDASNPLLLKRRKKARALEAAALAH

As to `CCS(=O)(=O)c1ccc(OC)c(Nc2ncc(-c3cccc(OC)c3)o2)c1`, the inhibition in [1] is 6.74%; in experiment [2], 1.91%; in experiment [3] it was 9.35%; in experiment [4], -0.13%; in experiment [5], 1.2%; in experiment [6], 1.44%. For the same compound, the inhibition in experiment [7] was found to be 3.19%; in experiment [8] it was 1.56%; in [9] it was 2.17%; in experiment [10], 2.65%; in experiment [11], 4.19%; in experiment [12], 0.56%. Besides, the inhibition in experiment [13] was -0.14%; in experiment [14] it was 0.86%; in [15], 0.67%; in experiment [16] it was 1.43%; in experiment [17] it was 3.53%; in experiment [18], 1.2%. Moreover, the inhibition in experiment [19] came to 2.37%; in experiment [20], 3.96%.
For the compound `Nc1ccc(C#Cc2cncnc2Nc2ccc(OCc3cccc(F)c3)c(Cl)c2)cc1`, the inhibition in experiment [1] is -1.06%; in [2] it was 0.73%; in experiment [3] it was 0.72%; in experiment [4], 1.79%; in [5], -0.16%; in experiment [6] it was 0.65%. The inhibition is 0.62% in [7]; 1.8% in experiment [8]; 0.63% in [9]; 4.63% in experiment [10]; 1.54% in [11]; -0.36% in [12]. Moreover, the inhibition in experiment [13] is -0.03%; in experiment [14], 2.17%; in experiment [15], 0.48%; in experiment [16], 4.18%; in experiment [17], 4.4%; in experiment [18] it was 2.19%. Besides, the inhibition in experiment [19] stood at 3.58%; in [20], 2.93%.
As for `CCn1c(-c2nonc2N)nc2ccc(F)cc21`, the inhibition in [1] was 3.68%; in experiment [2] it was 3.98%; in experiment [3], 3.55%; in experiment [4], -2.59%; in [5], -2.75%; in experiment [6], 3.58%. The inhibition in [7] came to 8.57%; in experiment [8] it was 3.29%; in experiment [9] it was 4.58%; in [10] it was 8.42%; in [11], 10.7%; in experiment [12] it was 0.68%. The inhibition in experiment [13] was 0.5%; in experiment [14] it was 2.81%; in experiment [15] it was 3.62%; in experiment [16], 4.6%; in [17] it was 5.57%; in experiment [18], 14.8%. Besides, the inhibition in [19] came out at 6.7%; in experiment [20] it was 2.41%.
For the compound `Nc1nccc(C#Cc2cncnc2Nc2ccc(OCc3cccc(F)c3)c(Cl)c2)n1`, the inhibition was 5.08% in experiment [1]; 8.4% in [2]; 8.79% in [3]; -0.4% in experiment [4]; 0.61% in experiment [5]; 1.22% in experiment [6]. Moreover, the inhibition in experiment [7] came out at 7.61%; in experiment [8], 2.66%; in [9], 5.77%; in [10], 3.9%; in [11] it was 5.3%; in experiment [12] it was 1.36%. Moreover, the inhibition in experiment [13] was 0.82%; in experiment [14] it was 1.66%; in experiment [15], 1.43%; in experiment [16], 2.38%; in [17], 4.95%; in [18] it was 5.72%. The inhibition in [19] turned out to be 10.4%; in experiment [20] it was 4.09%.
Turning to `COC(=O)c1ccc2c(c1)C(=Cc1cc(Br)c(O)c(Br)c1)C(=O)N2`, the inhibition is 5.83% in experiment [1]; 3.29% in experiment [2]; 9.61% in [3]; -0.49% in experiment [4]; 4.64% in [5]; 9.68% in experiment [6]. The inhibition is 14.6% in experiment [7]; 8.72% in experiment [8]; 20.6% in experiment [9]; 9.92% in experiment [10]; -8.17% in [11]; 1.31% in experiment [12]. Further, the inhibition turned out to be 0.79% in experiment [13]; 4.54% in experiment [14]; 7.08% in experiment [15]; 8.04% in experiment [16]; 10.5% in [17]; 1.62% in [18]. Further, the figures for the inhibition in experiment [19] and in [20] were 5.65% and -2.9%, respectively.
In the case of `C[C@@H](Oc1cc(-n2cnc3ccc(OC[C@@H](O)CO)cc32)sc1C(N)=O)c1ccccc1Cl`, the inhibition was 2.24% in experiment [1]; -0.89% in experiment [2]; 7.31% in experiment [3]; 1.25% in experiment [4]; 1.44% in experiment [5]; 0.04% in [6]. Further, the inhibition is -1.83% in experiment [7]; -1.68% in experiment [8]; -1.71% in experiment [9]; -1.62% in [10]; -5.26% in experiment [11]; 0.92% in experiment [12]. In addition, the inhibition in experiment [13] was -6.84%; in [14], -0.75%; in experiment [15], -0.94%; in [16], -0.21%; in experiment [17], -0.73%; in experiment [18] it was 0.87%. Further, the inhibition in experiment [19] stood at 5.71%; in experiment [20], 0.4%.

The term inhibition denotes the drop in the measured response relative to a control, in per cent.
